The source of these data is PubChem BioAssay (NCI).

About 83,000 compounds went through this panel and 20% of them were active in at least one assay; those are over-represented in the sample as a whole.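 96-well plates, one dose, 48 hours. Percent growth reported; active if below 10.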 Values without a mark were called inactive. Activity calls are given as the source filed them.

Test systems include NCI-H23 lung; NCI-H226 lung; NCI-H322M lung; HOP-62 NSCLC; NCI-H460 lung; HOP-92 NSCLC; NCI-H522 lung; A549/ATCC NSCLC; 786-0 renal; COLO 205 colon.
Experiment in all cases: NCI-60 one-dose screen, 48 h (100 = growth as untreated, 0 = no growth, -100 = all killed)
Common to all, as to conditions: 10 µM unless noted

In the case of `COc1ccc(/C=C/C(=O)c2ccc(O)c(CN3CCN(c4cc5c(cc4F)c(=O)c(C(=O)O)cn5C4CC4)CC3)c2)cc1`, the growth with NCI-H23 lung was 37.7%; with NCI-H226 lung it was 52.2%; with NCI-H322M lung, 22.6%; with HOP-62 NSCLC, 19.5%; in the experiment on NCI-H460 lung, 51.4%; in the experiment with HOP-92 NSCLC it was 10.1%. In addition, the growth in the experiment on NCI-H522 lung is 16.9%; in the experiment on A549/ATCC NSCLC, 22.3%; with 786-0 renal, 27.8%; in the experiment on COLO 205 colon, 102%.
In the case of `O=C1/C(=C/C(Cl)=C/c2ccccc2)SC(=S)N1CCc1ccc(O)cc1`, the growth in the experiment on NCI-H23 lung is -18.1% (active); with NCI-H226 lung it was 55.7%; in the experiment with NCI-H322M lung, 44%; in the experiment on HOP-62 NSCLC it was -6.2% (active); in the experiment on NCI-H460 lung, 0.138% (active); with HOP-92 NSCLC, -1.85% (active). Also, the growth in the experiment with NCI-H522 lung was -7.91% (active); in the experiment on A549/ATCC NSCLC it was -5.56% (active); in the experiment with 786-0 renal, -47% (active); in the experiment on COLO 205 colon it was -9.3% (active).
In the case of `COc1ccc(C(=O)COc2cccc(/C=C3\CSc4ccccc4C3=O)c2)cc1`, the growth was 12.9% in the experiment on NCI-H23 lung; 79.9% with NCI-H226 lung; 62.4% in the experiment on NCI-H322M lung; 86.9% in the experiment on HOP-62 NSCLC; 72.6% with NCI-H460 lung; 60.4% in the experiment with HOP-92 NSCLC. Besides, the growth with NCI-H522 lung was -63.1% (active); in the experiment on A549/ATCC NSCLC it was 87.4%; in the experiment on 786-0 renal, 80.2%; with COLO 205 colon, 105%.
For the compound `Clc1ccc2c(NCCCNc3nc(-n4ccnc4)nc4ccccc34)ccnc2c1`, the growth with NCI-H23 lung was 96.1%; in the experiment with NCI-H226 lung, 90.4%; in the experiment on NCI-H322M lung, 94.7%; in the experiment with HOP-62 NSCLC, 83%; with NCI-H460 lung, 95.2%; in the experiment with HOP-92 NSCLC, 58%. For the same compound, the growth in the experiment on NCI-H522 lung is 89%; in the experiment on A549/ATCC NSCLC it was 92.3%; in the experiment on 786-0 renal, 77.6%; in the experiment with COLO 205 colon, 87.7%.
In the case of `Cc1[nH]c(-c2cc(N)ccc2Cl)c2c1C(=O)CCCC2`, the growth in the experiment with NCI-H23 lung was 36.3%; in the experiment on NCI-H226 lung, 36.1%; with NCI-H322M lung it was 40.8%; with HOP-62 NSCLC it was 15.9%; in the experiment with NCI-H460 lung, 57.3%; with HOP-92 NSCLC it was 24.5%. Further, the growth in the experiment with NCI-H522 lung was 16.2%; in the experiment with A549/ATCC NSCLC, 45.2%; in the experiment on 786-0 renal, 40.1%; in the experiment on COLO 205 colon, 22.6%.
In the case of `c1ccc2[nH]c(-c3ccc(Nc4nc(N5CCCC5)nc5[nH]ncc45)cc3)nc2c1`, the growth is -11.3% (active) in the experiment with NCI-H23 lung; 98.9% with NCI-H226 lung; 6.53% (active) in the experiment with NCI-H322M lung; -36.6% (active) with HOP-62 NSCLC; -44.3% (active) with NCI-H460 lung; -56.4% (active) in the experiment with HOP-92 NSCLC. Further, the growth was -54.7% (active) in the experiment with NCI-H522 lung, -42.4% (active) in the experiment on A549/ATCC NSCLC, -92.4% (active) in the experiment with 786-0 renal and -75.9% (active) in the experiment on COLO 205 colon.
On to `CCOc1ccc(C(C)=O)cc1NC(=O)c1cccc(-c2nnn(CC)n2)c1`, for which the growth is 42.6% in the experiment on NCI-H23 lung; 59% in the experiment on NCI-H226 lung; 49.1% with NCI-H322M lung; 36.8% in the experiment on HOP-62 NSCLC; 12.1% in the experiment with NCI-H460 lung; 42.5% in the experiment with HOP-92 NSCLC. The growth is -38.3% (active) with NCI-H522 lung, 45% in the experiment on A549/ATCC NSCLC, 35.5% in the experiment with 786-0 renal and -3.73% (active) with COLO 205 colon.
As for `O=C(Nc1ccc(Cl)cc1)c1cc2cc(F)ccc2cc1O`, the growth in the experiment with NCI-H23 lung was 7.14% (active); in the experiment on NCI-H226 lung, 7.16% (active); in the experiment on NCI-H322M lung it was 18.7%; in the experiment with HOP-62 NSCLC it was 12.1%; with NCI-H460 lung, 7.11% (active); in the experiment with HOP-92 NSCLC, -11.4% (active). For the same compound, the growth in the experiment with NCI-H522 lung is -0.904% (active); in the experiment with A549/ATCC NSCLC, 6.09% (active); in the experiment on 786-0 renal, 15.7%; with COLO 205 colon it was 69.5%.
With `Cn1c(=O)c2c(nc3n(-c4ccc(Cl)cc4Cl)c(Sc4nc(-c5ccccc5)c(C#N)c(=O)[nH]4)cn23)n(C)c1=O`, the growth was 65% in the experiment with NCI-H23 lung; 56.4% in the experiment on NCI-H226 lung; 26.4% in the experiment with NCI-H322M lung; 54.8% with HOP-62 NSCLC; 13.9% with NCI-H460 lung; 34.4% with HOP-92 NSCLC. The growth is 59.6% in the experiment with NCI-H522 lung, 20.9% in the experiment on A549/ATCC NSCLC, 15.1% with 786-0 renal and 71.8% with COLO 205 colon.
Take `OCc1ccc(N2CCc3cccc(F)c3C2)cc1Cl`: the growth was 84.7% [0.1 µM] in the experiment with NCI-H23 lung; -6.37% [0.1 µM] (active) with NCI-H226 lung; 106% [0.1 µM] with NCI-H322M lung; 44.7% [0.1 µM] in the experiment with HOP-62 NSCLC; 31% [0.1 µM] in the experiment on NCI-H460 lung; 82.3% [0.1 µM] in the experiment on HOP-92 NSCLC. For the same compound, the growth in the experiment with NCI-H522 lung was 80.6% [0.1 µM]; in the experiment with A549/ATCC NSCLC it was 62.9% [0.1 µM]; with 786-0 renal, 66.4% [0.1 µM]; with COLO 205 colon, 24.9% [0.1 µM].
Consider `CNC(=O)c1cc(Oc2ccc(NC(=O)Nc3ccc(Cl)c(SC)c3)c(F)c2)ccn1`, for which the growth in the experiment on NCI-H23 lung was 29.7%; with NCI-H226 lung it was 40.4%; with NCI-H322M lung it was 74.5%; in the experiment with HOP-62 NSCLC it was 62.1%; in the experiment on NCI-H460 lung, 58.2%; in the experiment on HOP-92 NSCLC, 48.8%. For the same compound, the growth was 17.5% in the experiment on NCI-H522 lung, 39.9% in the experiment on A549/ATCC NSCLC, 88.5% in the experiment with 786-0 renal and 24.4% with COLO 205 colon.
Consider `COc1ccc(-c2nc3ccc(-c4nc5ccc(N6CCN(c7ccc(F)cc7)CC6)cc5[nH]4)cc3[nH]2)cc1OC`, for which the growth is 60.7% in the experiment with NCI-H23 lung; 66.6% with NCI-H226 lung; 88.5% with NCI-H322M lung; 75.6% with HOP-62 NSCLC; 71.1% in the experiment on NCI-H460 lung; 63.6% with HOP-92 NSCLC. For the same compound, the growth is 45.3% in the experiment on NCI-H522 lung, 77.3% with A549/ATCC NSCLC, 79.5% in the experiment with 786-0 renal and 30.4% in the experiment on COLO 205 colon.
With `C=C(C)[C@@H]1CC[C@]2(C(=O)OC)CC[C@]3(C)[C@H](CC[C@@H]4[C@@]5(C)C/C(=C/c6ccc(OC)cc6)C(=O)C(C)(C)[C@@H]5CC[C@]43C)[C@@H]12`, the growth in the experiment with NCI-H23 lung was 84.8%; in the experiment on NCI-H226 lung, 97.2%; in the experiment on NCI-H322M lung, 106%; in the experiment on HOP-62 NSCLC, 99.9%; in the experiment on NCI-H460 lung, 101%; in the experiment with HOP-92 NSCLC, 77.9%. For the same compound, the growth in the experiment on NCI-H522 lung is 78.8%; with A549/ATCC NSCLC, 89.5%; with 786-0 renal, 92.2%; in the experiment on COLO 205 colon it was 94.4%.
